HTT ATP protect: qHTS Multiplex Assay to Identify Dual Action Probes in a Cell Model of Huntington: Cytoprotection (ATP); PC12 HTT-Q103 induced, cytoprotection, ATP luminescence, 40 h; Potency, µM (top dose mostly 56.4 µM), for the others: cytoprotection (ATP increase), hits mostly activators; hit rate 0.14% among 230,000; also: % of control where 0% means no effect; nearly all actives have a fitted effect of over 45% in size
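Compounds added alongside 100 nM tebufenozide, which induces toxic Q103 huntingtin exon 1-GFP in stable PC12 cells; surviving cells quantified by luminescent ATP measurement. Medium: phenol red-free DMEM, 5% equine and 5% calf serum.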
HttQ103 aggreg: qHTS Multiplex Assay to Identify Dual Action Probes in a Cell Model of Huntington: Aggregate Formation (GFP); PC12 HttQ103-GFP aggregates, Acumen cytometry, 40 h; Potency, µM (doses to about 46.1 µM), inactives show at the top dose activity change, negative = inhibition, actives largely listed as inhibitors; hit rate 1.1% among 220,000; AID 1688, 2009; also: % is scaled to controls: 0 for no effect and ±100 for the full control effect; nearly all actives have a fitted effect of over 60% in size
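Aggregates are detected as GFP objects 1–25 µm with signal 6 STDEV over background in lysates of induced PC12 cells. These carry Huntingtin exon 1 with 103 glutamines fused to GFP under an ecdysone promoter; compounds titrated.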
NPSR antagonist: qHTS Assay for Antagonists of the Neuropeptide S Receptor: cAMP Signal Transduction; CHO-NPSR cells, cAMP TR-FRET, antagonist mode; Potency, µM (highest dose often 38.3 µM), without a hit: at the top dose activity change, negative = inhibition, hits mostly inhibitors; hit rate 1% among 220,000; AID 1461, 2008; also: % is scaled to controls: 0 for no effect and ±100 for the full control effect; nearly all actives have a fitted effect of over 50% in size
Target sequence (Q6W5P4 whole entry, looked up): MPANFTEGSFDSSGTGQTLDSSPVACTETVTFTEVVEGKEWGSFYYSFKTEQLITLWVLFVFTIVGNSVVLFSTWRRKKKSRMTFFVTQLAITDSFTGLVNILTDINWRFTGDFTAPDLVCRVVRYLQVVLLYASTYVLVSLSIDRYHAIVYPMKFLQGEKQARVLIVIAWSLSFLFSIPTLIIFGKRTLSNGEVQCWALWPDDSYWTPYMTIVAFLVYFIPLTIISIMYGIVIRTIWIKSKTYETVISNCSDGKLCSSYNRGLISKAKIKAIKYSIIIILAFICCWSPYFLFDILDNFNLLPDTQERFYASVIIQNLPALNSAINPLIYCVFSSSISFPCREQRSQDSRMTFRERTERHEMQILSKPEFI
ERK EGF block: qHTS Assay for Inhibitors of the ERK Signaling Pathway using a Homogeneous Screening Assay; Stimulation with EGF. HEK293-V1b, EGF-stimulated phospho-ERK AlphaScreen. Potency, µM (top dose mostly 11.5 µM), inactives show top-dose activity change, negative = inhibition, usual class: inhibitors. hit rate 0.41% among 130,000. AID 1454, 2008;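 also: plate controls were stimulated vehicle wells for no effect and unstimulated vehicle basal for full effect; nearly all actives have a fitted effect of over 55% in size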
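Compounds are titrated over HEK293-V1b cells kept overnight in 1% FBS. After 30 min at 37C, EGF (25 nM final) triggers ERK phosphorylation for 5 min, measured by AlphaScreen in lysates.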
IMPase Li cell: qHTS Assay for Identifying the Cell-Membrane Permeable IMPase Inhibitors: Potentiation with Lithium; CHO-M1 cells, IP1 TR-FRET (IP-One), carbachol + lithium; Potency, µM (series often up to 59.4 µM), for inactives: top-dose activity, negative = IMPase inhibition, hits mostly inhibitors; hit rate 0.35% among 210,000; AID 1457, 2008;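 also: IP1 builds up when IMPase is blocked and the TR-FRET signal falls; plate controls were basal vehicle for no effect and high inhibitor control for full effect; nearly all actives have a fitted effect of over 50% in size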
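CHO cells stably expressing M1 receptor (2000/well, cultured 16–30 h) treated 30 min at 37C with compound plus low lithium. Cytosolic IP1 by TR-FRET (665/620 ratio and 620 channel) after 10 min lysis; AC50 by Hill fit.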
An asterisk follows results filed as active; ! = not confirmed by another sample; [ ] = remark or other dose. This is a sample that favours compounds with a hit; in the whole collection about 1.9% have one here. Calls follow the shape of the dose curve; as a rule, active = well fitted curve in the direction sought with a large enough effect; inconclusive = small, poorly fitted or top-dose-only effect, or another doubt; inactive = no such curve, though single readings can be large; an effect the other way counts as inactive or inconclusive. Potency is read from the fitted curve at half-maximal effect.

CN1CCN(C2=Cc3ccccc3Sc3cc(F)c(F)cc32)CC1 was read as HTT ATP protect -15%[10 µM], HttQ103 aggreg 20µM*, NPSR antagonist inconclusive, ERK EGF block inconclusive and IMPase Li cell 33%.
O=C(c1cc2c(s1)-c1ccccc1OC2)N1CCN(c2ccccn2)CC1 was read as HTT ATP protect 1%, HttQ103 aggreg -16%, NPSR antagonist -18%[46.1 µM] and IMPase Li cell 10µM*.
`COc1ccc(NS(=O)(=O)c2ccc(OC)c3ccccc23)cn1` gave HTT ATP protect -23%, HttQ103 aggreg 18µM*, NPSR antagonist -15%[46.1 µM] and IMPase Li cell 1%[38.3 µM].
`C=CCN1c2ccccc2[C@]23C[C@@H](C(=O)OC)N(S(=O)(=O)c4ccc(C)cc4)C2=NC(C(=O)OC)=C(C(=O)OC)[C@H]13` gave HTT ATP protect 4%[10 µM] and IMPase Li cell -13%.
Screening Cc1ccc(NC(=O)c2ccccc2NS(=O)(=O)c2ccc(F)cc2)cc1S(=O)(=O)N1CCCCC1 returned HTT ATP protect -37%[10 µM], HttQ103 aggreg 2.5µM*, NPSR antagonist -55%, ERK EGF block 3% and IMPase Li cell 11%.
CCOC(=O)C1CSC(Cc2ccc(OCc3ccc([N+](=O)[O-])cc3)cc2)N1 (centres undefined) was read as HTT ATP protect -86%, ERK EGF block 0% and IMPase Li cell 10%.
Screening CCCC(=O)N1CCN(c2ccc(NC(=O)c3ccc([N+](=O)[O-])o3)cc2Cl)CC1 returned HTT ATP protect inconclusive, HttQ103 aggreg inconclusive, NPSR antagonist 4µM*, ERK EGF block 3% and IMPase Li cell -5%.
`O=c1cc(-c2cccc(O)c2O)oc2ccccc12` gave HTT ATP protect inconclusive, ERK EGF block -4% and IMPase Li cell 24%.
O=C1CSC(=S)N1c1cccnc1 was read as HTT ATP protect -13%[0.074 µM], HttQ103 aggreg -20%, NPSR antagonist 7%[46.1 µM] and IMPase Li cell -3%[38.3 µM].
Screening CCn1ccnc1CN1CCc2c([nH]c3ccccc23)C1CC(C)C (centres undefined) returned HTT ATP protect 14%[10 µM], HttQ103 aggreg 8%[9.22 µM], NPSR antagonist 49%, ERK EGF block inconclusive and IMPase Li cell 21%.
For COc1ccc(COC2OC[C@]3(C)[C@H]4C5=C(CN3C(=O)OC(C)(C)C)[C@H](C)C(CO)C(CO)C5CC[C@@H]24)cc1 (some centres undefined) the results were HTT ATP protect -10%, ERK EGF block 0% and IMPase Li cell -11%.
`c1ccc(-c2nc(-c3ccccc3)c(Nc3ccc4ccccc4c3)o2)cc1` gave HTT ATP protect inconclusive, ERK EGF block 12% and IMPase Li cell 13%.
For CCCCCCC(C)n1[nH]c(=O)c2c(C)cc(=O)[nH]c21 (centres undefined) the results were HTT ATP protect -30%[0.074 µM], HttQ103 aggreg 11µM*, NPSR antagonist -13%[46.1 µM] and IMPase Li cell 10%[38.3 µM].
O=c1[nH]c2ccccc2n1CCCSCCCn1c(=O)[nH]c2ccccc21 was read as HTT ATP protect -27%[0.074 µM], HttQ103 aggreg 11µM*, NPSR antagonist -9%[46.1 µM] and IMPase Li cell 5%[38.3 µM].
Screening COc1cc2cnncc2cc1OC returned HTT ATP protect -3%[10 µM], HttQ103 aggreg -8%, NPSR antagonist -7%[46.1 µM], ERK EGF block 9% and IMPase Li cell 6%.
For C/C=C(\C)C(=O)C[Si](C)(C)c1ccccc1 the results were HTT ATP protect 19%, ERK EGF block -3% and IMPase Li cell 21%.
Screening CCOC(=O)Cc1csc(NC(=O)/C=C/c2ccc(Br)o2)n1 returned HTT ATP protect -26%[10 µM], HttQ103 aggreg -8%[9.22 µM], NPSR antagonist -20% and ERK EGF block 35µM*.
For Cc1cccc(-n2c(C)n[nH]c2=S)c1 the results were HTT ATP protect 3.5µM*, HttQ103 aggreg 12%, NPSR antagonist 8%[46.1 µM] and IMPase Li cell -1%[38.3 µM].
Cc1c(I)c(=O)n(-c2ccccc2)n1C was read as HTT ATP protect -1%, HttQ103 aggreg 7% and IMPase Li cell -8%.
`O=C(/C(=C/c1ccc(Cl)cc1)c1nc2ccccc2[nH]1)c1cccs1` gave HTT ATP protect -110%, HttQ103 aggreg 5µM*, NPSR antagonist 2µM* and IMPase Li cell 58%[38.3 µM].
For COc1ccc(-n2c(C)c([N+](=O)[O-])c3ccc(O)c(CN4CCCCC4)c32)cc1 the results were HTT ATP protect -7%, HttQ103 aggreg 10µM*, NPSR antagonist inconclusive and IMPase Li cell -13%[38.3 µM].
`CCCOc1ccc(C(=O)NNC(=S)NC(=O)c2ccco2)cc1` gave HTT ATP protect inconclusive, HttQ103 aggreg 1%[9.22 µM], NPSR antagonist -38% and ERK EGF block 0%[57.5 µM].
Screening Nc1ncnc(NCc2ccc(F)cc2)c1[N+](=O)[O-] returned HTT ATP protect -14%[10 µM], HttQ103 aggreg inconclusive, NPSR antagonist 23%, ERK EGF block 6% and IMPase Li cell 4%.
For CCOc1ccc2cc(C(=O)c3ccccc3)c(=O)oc2c1 the results were HttQ103 aggreg 5%, NPSR antagonist -13%, ERK EGF block 11% and IMPase Li cell 25µM*.
`CCOc1ccc(Nc2nc(NCC3CCCO3)c3ccccc3n2)cc1` (centres undefined) gave HTT ATP protect -35%, HttQ103 aggreg 14µM*, NPSR antagonist inconclusive, ERK EGF block inconclusive and IMPase Li cell 15%.
`Cc1ccc(O)c2ncccc12` gave HTT ATP protect -55% and HttQ103 aggreg inconclusive.
Screening CCOC(=O)/C=C/C(=O)Nc1ccc(S(=O)(=O)Nc2c(C)cc(C)cc2C)cc1 returned HTT ATP protect -5%[10 µM], HttQ103 aggreg -4%, NPSR antagonist -1%, ERK EGF block 4% and IMPase Li cell 16%.
For CC(C)OCCCN1C=C2C(=O)C(C)(OC(=O)C3CCCC3)C(=O)C=C2C=C1c1ccsc1 (centres undefined) the results were HTT ATP protect -17%[10 µM] and IMPase Li cell -13%.
`OC[C@@H]1O[C@@H](n2cnc3c(NC4CCCCC4)ncnc32)[C@@H](O)[C@H]1O` gave HTT ATP protect -33%[1.9 µM].
Screening CC(C)C(=O)NC(=S)Nc1ccccc1N1CCN(C(=O)c2ccccc2)CC1 returned HttQ103 aggreg -3%, NPSR antagonist -30%, ERK EGF block -4% and IMPase Li cell 20%.
